# Source: PubChem BioAssay
# Only some compounds are listed: those with a hit (about 19% of all), similar ones and a draw of the others.
# TDP1 cell noCPT – qHTS for Inhibitors of human tyrosyl-DNA phosphodiesterase 1 (TDP1): qHTS in cells in absence of CPT | DT40 Tdp1-/- hTDP1 cells, no CPT, ATP luminescence, 48 h | Potency, µM (doses to about 46.2 µM), without a hit: at the highest dose activity change, negative = growth inhibition, usual class: inhibitors | hit rate 15% among 420,000 | AID 686978, 2013; note: potency is the fitted concentration of half-maximal effect; % is set by controls: 0 for no effect and ±100 for the full control effect; nearly all actives have a fitted effect of over 55% in size
#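 A cellular qHTS used chicken DT40 cells lacking endogenous Tdp1 but carrying stably transfected human TDP1. Compounds were applied without camptothecin, and cell growth kinetics were judged by ATP-dependent luminescence after ≥48 hr.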
# Chronic BCR inh – qHTS Assay to Find Inhibitors of Chronic Active B-Cell Receptor Signaling. hit rate 0.05% among 340,000. Potency, µM (series often up to 46.1 µM), for inactives: at the top dose activity change, negative = inhibition, usual class: inhibitors. ABC-DLBCL IkBa-CBG/CBR reporter, luminescence ratio, 4 h; active = well fitted inhibition curve with a large enough effect in the signal ratio, with a control signal flat, not every such curve was filed as active; inconclusive = small, poorly fitted or top-dose-only effect, or effect the other way, or a change in a side signal; the % refers to the signal ratio;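 note: potency is the fitted concentration of half-maximal effect; plate controls were basal doxycycline-induced cells for no effect and cells given 10 µM MG132 for full effect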
#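 TMD8 ABC-DLBCL cells carrying doxycycline-inducible green luciferase fused to IkappaBalpha plus unfused red luciferase were exposed to compounds (up to 46 uM) for 4 hrs at 37C. Activity came from the overlap-corrected green/red luminescence ratio.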
# IL-1B inflam inh – qHTS for Inhibitors of Inflammasome Signaling: IL-1-beta AlphaLISA Primary Screen; hit rate 4.7% among 360,000; THP-1 LPS/ATP IL-1B secretion, AlphaLISA, 16 h; stronger effect = lower value; activity change, % at 57.5 µM; in the data active = activity change below about -50%; inconclusive = mostly about -30% to -49%; note: % is set by controls: 0 for no effect and ±100 for the full control effect
#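 Secreted IL-1B measured by AlphaLISA bead assay after 16 h compound exposure of THP-1 cells; compounds (final up to 57.5 uM) added 1 h before LPS (250 ng/mL) and ATP (1.25 mM) stimulation; lower signal means less secretion.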
# TDP1 cell CPT – qHTS for Inhibitors of human tyrosyl-DNA phosphodiesterase 1 (TDP1): qHTS in cells in presence of CPT; chicken DT40 Tdp1-/-;hTDP1 cells + 20 nM CPT, ATP luminescence, 48 h; Potency, µM (highest dose often 46.2 µM), without a hit: at the highest dose activity change, negative = growth inhibition, hits mostly inhibitors; hit rate 12% among 420,000; AID 686979, 2013; note: potency is the fitted concentration of half-maximal effect; % is set by controls: 0 for no effect and ±100 for the full control effect; nearly all actives have a fitted effect of over 55% in size
#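 Cell growth measured by CellTiter-Glo luminescence after a minimum 48 h, 37 C compound exposure with 20 nM CPT in Tdp1-knockout DT40 cells stably expressing hTDP1, seeded 400/well; qHTS titration format.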
# SW480 rerep – A quantitative high throughput screen for small molecules that induce DNA re-replication in SW480 colon adenocarcinoma cells; hit rate 1.8% among 340,000; SW480 DNA re-replication, Hoechst DNA content imaging, 48 h; Potency, µM (highest dose often 46.1 µM), inactives show at the top dose re-replication activation, most hits filed as activators; note: potency is the fitted concentration of half-maximal effect; % of control where 0% means no effect; nearly all actives have a fitted effect of over 55% in size
#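 Readout is total intensity of Hoechst-stained nuclei, excited at 405 nm and collected at 500-530 nm. Compound treatment lasted 48 hr at 37 C in 5% CO2 before staining.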
# MCF10A rerep – A quantitative high throughput screen for small molecules that induce DNA re-replication in MCF 10a normal breast cells; MCF 10A DNA re-replication, Hoechst nuclear intensity, 48 h; Potency, µM (top dose mostly 46.1 µM), for inactives: at the top dose activity, positive = re-replication, hits mostly activators; hit rate 2.9% among 350,000; note: potency is the fitted concentration of half-maximal effect; % of control where 0% means no effect; nearly all actives have a fitted effect of over 50% in size
# An asterisk follows results filed as active; ? = inconclusive; / = not tested or not shown; ! = not confirmed by another sample; [ ] = remark or other dose. Unless noted, calls come from the whole dose curve; as a rule, active = well fitted curve in the direction sought with a large enough effect; inconclusive = small, poorly fitted or top-dose-only effect, or another doubt; inactive = no such curve, though single readings can be large; an effect the other way counts as inactive or inconclusive.
SMILES,TDP1 cell noCPT,Chronic BCR inh,IL-1B inflam inh,TDP1 cell CPT,SW480 rerep,MCF10A rerep
Cc1ccc(/C=C(\C#N)C(=O)Nc2c(C)cccc2C)s1,21µM*,-25%,-12,?,-1%,4%
Cc1ccc(-c2cc(C(F)F)n3ncc(C(=O)N4CCCc5ccccc54)c3n2)cc1,-22%,4%,12,?,-3%,18%
COc1cccc(S(=O)(=O)NCc2ccc(C(=O)N3CCN(Cc4ccccc4)CC3)cc2)c1,-24%,-4%,-67*,?,-12%,0%
CCC1Cc2[nH]c(=S)[nH]c(=O)c2C(c2ccc(F)cc2)O1 (centres undefined),10%,/,13,7%,/,/
COc1cccc(CNc2nc3cc(-c4ccc(F)cc4)sc3c(=O)n2C)c1OC,16µM*,/,-16,26µM*,/,/
CCc1ccccc1NC(=O)CSc1nc2n[nH]c(C)c2c(=N)n1-c1cccc(C)c1,3.7µM*,?,/,7.3µM*,/,/
CCCN1CCCc2cc(CN(CCCN3CCOCC3)C(=O)Nc3ccc(Cl)c(Cl)c3)ccc21,7.3µM*,5%,/,26µM*,/,/
O=C1C(=O)N(CCN2CCOCC2)C(c2ccccc2F)/C1=C(\O)c1ccc(S(=O)(=O)N2CCOCC2)cc1 (centres undefined),-18%,-1%,7,8%,-11%,-3%
O=C(CSc1nnc(-c2ccc(O)cc2)n1Cc1ccccc1)NNC(=O)c1ccc(Br)cc1,1%,-2%,-66*,-3%,-4%,1%
CC(=O)C1=CCC(c2ccccc2)N(S(=O)(=O)c2ccc(Cl)cc2)C1 (centres undefined),15µM*,/,?,?,/,/
CC(C)(C)S(=O)(=O)c1nc2ccccc2s1,-11%,-8%,?,1%,1%,19%
OCCN1CCN(c2ncnc3c2sc2nc(N4CCOCC4)c4c(c23)CCC4)CC1,21µM*,-16%,-77*,?,-2%,-17%
CN(Cc1ccccc1)C(=O)c1ccc(NC(=O)Cc2cccc(NC(=O)C3CCCN(C(=O)CCc4ccccc4)C3)c2)cc1 (centres undefined),?,-7%,0,?,18%,12%
COc1ccc(-c2oc3ccccc3c2C(=O)OCc2ccc(O)cc2)cc1,-15%,-3%,-29,-17%,?,291%
O=C(NCCCc1nc2ccccc2n1Cc1ccccc1Cl)c1ccco1,16µM*,/,/,29µM*,/,/
COc1cc(O)c(C(CC(=O)N2CCOCC2)c2cc(OC)c(OC)c(OC)c2)c(OC)c1 (centres undefined),-1%,-5%,13,5%,-13%,12%
Cc1ccn2c(=O)c(NC(=O)c3ccc(Br)o3)c(C)nc2c1,-16%,6%,12,1%,-7%,-1%
COc1ccc(CCN=C(N)NS(=O)(=O)c2ccccc2)cc1,-25%,3%,10,?,7%,4%
CCN(CC(=O)NCc1ccc(F)cc1)C(=O)CCNS(=O)(=O)c1cccc(C)c1,0%,-6%,-15,-25%,-1%,1%
Cc1cc(C)n(-c2nc3ccccc3nc2N2CCN(C(=O)c3ccccc3)CC2)n1,-29%,?,4,-19%,-4%,-1%
CCOC(=O)C[C@H]1c2ccc(C(F)(F)F)cc2S(=O)(=O)N1C(C)(C)C,?,/,20,11µM*!,?,4%
CCOC(=O)CSC1=C(C#N)C(=O)NC(c2ccc(OC)cc2)S1 (centres undefined),15µM*,?,-21,15µM*,1%,10%
Cc1cc2ncc(C(N)=O)cn2n1,-1%,2%,-5,-15%,4.1µM*,29%
CCNc1ncc2nc(CCc3ccccc3)c(=O)n(Cc3cccc(OC)c3)c2n1,-12%,/,/,-24%,/,/
